# This is a sample that favours compounds with a hit; in the whole collection about 21% have one here.
# Pf growth 48h: Primary qHTS for delayed death inhibitors of the malarial parasite plastid, 48 hour incubation; AID 504832, 2011; Potency, µM (series often up to 28.7 µM), inactives show at the highest dose activity change, negative = inhibition, usual class: inhibitors; P. falciparum luciferase growth in erythrocytes, 48 h; 5.9% of 310,000 active; further: potency means the concentration at half of the fitted maximal effect; on the % scale 0 is the no-effect control and ±100 the full control effect
#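 Parasite viability was followed by luminescence of a genomically integrated firefly luciferase. Cultures held 0.1% parasitemia at 2% hematocrit (final), incubated under 5% CO2 at 37 C.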
# NS1 inh: qHTS Assay for Inhibitors of Influenza NS1 Protein Function. Potency, µM (series often up to 46.1 µM), inactives show at the highest dose activity, positive = more growth. 0.4% of 270,000 active. AID 2326, 2010; calls by dose curve; further: potency means the concentration at half of the fitted maximal effect; actives are rising curves; nearly all actives have a fitted effect of over 50% in size
#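 A cell-based growth assay was used: compounds that relieve NS1-induced slow growth of budding yeast raise OD600. Assay medium was yeast nitrogen base with ammonium sulphate and -URA supplement, pH 6.0, with 2% galactose.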
# CHX counter: Cycloheximide Counterscreen for Small Molecule Inhibitors of Shiga Toxin; cell reporter, cycloheximide protein synthesis inhibition counterscreen; max response, %; 12% of 300,000 active; in the data active means max response mostly above about 13%, no sharp cut-off; inactive means mostly below about 14%; further: read at 38.3 µM for the half of the compounds with a filed dose; 0% is about no effect
# Pf growth 96h: Primary qHTS for delayed death inhibitors of the malarial parasite plastid, 96 hour incubation. P. falciparum luciferase reporter growth, 96 h. Potency, µM (series often up to 28.7 µM), for inactives: at the highest dose activity change, negative = inhibition, hits mostly inhibitors. 6.9% of 320,000 active; further: potency means the concentration at half of the fitted maximal effect; on the % scale 0 is the no-effect control and ±100 the full control effect
#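 Infected RBCs, 2% Hct / 0.05% parasitemia final; luciferase-reporter P. falciparum; cpd 96 h, 37 C, 5% CO2; luciferase detection reagent; luminescence.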
# Shiga toxin inh: A qHTS for Small Molecule Inhibitors of Shiga Toxin; Vero cells, Shiga toxin protein synthesis inhibition reporter; inhibition, % at 38.7 µM; 9.2% of 290,000 active; in the data active means inhibition mostly above about 28%, no sharp cut-off; inactive means mostly below about 43%; further: 0% is about no effect
# The depositor's hits bear a star; u = inconclusive; x = not tested or not shown; [ ] = dose if it differs, or a comment. Unless noted, the call rests on the fitted dose curve; in most records, active means well fitted inhibition curve with a large enough effect; inconclusive means small, poorly fitted or top-dose-only effect, or another doubt; inactive means no such curve, though single readings can be large or run the other way.
SMILES,Pf growth 48h,NS1 inh,CHX counter,Pf growth 96h,Shiga toxin inh
COc1ccc(C(=O)COC(=O)CCCn2c(=O)oc3ccccc32)cc1,9.2%,-17.7%,1.1,-2.3%,-10.7
COc1cc2nc(CN(C)Cc3ccc(OC)c(OC)c3OC)[nH]c(=O)c2cc1OC,57.8%,-1.4%,11.3*,-0.9%,36.8*
CC1=C(CO)C(=O)OC([C@@H](C)C2CC[C@H]3C4C[C@H]5O[C@]56[C@@H](O)C=CC(=O)[C@]6(C)C4CC[C@]23C)C1 (some centres undefined),8.28µM*,-2.0%,-8.7,10.3%,-8.6
CCc1cccc(OCC(=O)N(C)CC(=O)Nc2cccc(F)c2)c1,-9.5%,x,x,-4.4%,x
O=C(COc1ccc([N+](=O)[O-])cc1)Nc1nc(-c2ccccn2)cs1,9.28µM*,x,x,6.57µM*,x
O=C(NC(=S)Nc1ccc(CN2CCOCC2)cc1)c1ccc(-c2ccc(Br)cc2)o1,13.1µM*,0.4%,-3.2,u,2.2
COc1ccsc1NC(=O)OCc1ccc(Cl)cc1,x,-0.2%,36.7*,96.2%,44.0*
CC(C)(C)c1nnc(NS(=O)(=O)c2ccc([N+](=O)[O-])cc2)s1,2.9%,3.6%,1.8,0.0%,2.4
CCCOC(=O)Nc1cccc(C(C)=O)c1,29.0%,-2.1%,12.0,4.5%,4.6
COc1ccc(/C=N/NC(=O)c2cccc(NC(=O)c3ccccc3)c2)c(C(=O)O)c1OC,13.6%,19.1%,32.3*,-8.3%,28.5
COC(=O)c1sccc1NC(=O)Nc1ccccc1F,60.3%,-6.3%,-3.2,9.28µM*,10.6
CC(OC(=O)c1cccc(S(=O)(=O)N(C)C)c1)C(=O)NCc1ccc2c(c1)OCO2 (centres undefined),-13.0%,x,x,-2.6%,x
COc1ccc(OC)c(NS(=O)(=O)c2ccc(NC(=O)c3ccc(NS(C)(=O)=O)cc3)cc2)c1,-6.6%,0.9%,-4.3,129.2%,-4.6
CCC(=O)Nc1ccc(NC(=O)c2c(C)nc3ccccn23)cc1,25.1%,-3.1%,-3.9,74.3%,10.4
COC(=O)c1ccc(NC(=O)Nc2ccccc2C)cc1,196.5%,x,23.3*,u,73.0*
Cc1[nH]n(-c2ccccc2)c(=O)c1N=Nc1ccc2c(c1)OCO2,198.4%,x,32.0*,54.1%,114.8*
Cc1ccc(S(=O)(=O)n2nccc2-c2c(-c3ccc(Cl)cc3)noc2C)cc1,0.657µM*,2.4%,-0.9,0.37µM*,-3.1
O=C(CCn1cccc1)Nc1ccc(OC(F)(F)F)cc1,1.1%,x,6.0,u,19.6
CCOC(=O)C1(CC2CC2)CCN(Cc2cnc(-c3ccc(OC)cc3)nc2)CC1,u,-0.6%,-2.3,u,11.4
Cc1cccc(NCC(=O)NNC(=S)Nc2ccccc2)c1,2.3%,2.8%,7.2,u,-1.1
Cc1ccc(C(=O)NC(=S)Nc2ccc(CN3CCOCC3)cc2)cc1,-16.7%,-3.7%,9.9,-26.5%,14.8
Cn1cnc(S(=O)(=O)N2CCN(c3ccc(Cl)cc3)CC2)c1,22.0%,14.4%,1.1,u,-7.7
O=[N+]([O-])c1cccc(-c2n[nH]c(=S)n2-c2ccc(Br)cc2)c1,-0.2%,14.0%,-3.6,0.4%,-9.0
O=c1[nH]ncc(N/N=C\c2cccnc2)c1Cl,12.6%,4.4%,-2.5,33.2%,17.3
O=C(N/N=C/c1cccc(Oc2ccccc2)c1)c1ccccc1Br,u,-48.3%,1.2,0.0%,28.1
SMILES,Pf growth 48h,NS1 inh,CHX counter,Pf growth 96h,Shiga toxin inh
CC(C)CN(C(=O)COC(=O)c1c(Cl)ccc(Cl)c1Cl)C1CCS(=O)(=O)C1 (centres undefined),u,x,-2.7,11.7µM*,-5.1
CCOc1ccc(C2C(C(=O)/C=C/c3ccco3)=C(O)C(=O)N2CCN2CCOCC2)cc1OC (centres undefined),10.2%,x,-4.1,8.4%,22.1
O=C(Nc1ccc(CN2CCOCC2)cc1)c1ccccc1F,309.2%,8.0%,41.9*,416.9%,91.6*
COCCCNc1ncnc2ccc(C)cc12,48.1%,7.3%,14.6*,u,39.2*
COc1ccc(CCNC(=O)c2c(C)nc3ccccn23)cc1,u,x,9.5,11.7µM*,11.5
COc1ccc(CN(Cc2cc3cc(OC)c(OC)cc3[nH]c2=O)C(=O)NC2CCCCC2)cc1,x,2.8%,-5.9,1.65µM*,-4.5
CCCCc1cc(C(=O)Cc2ccccn2)c(O)cc1O,u,2.7%,-0.8,u,2.9
CC(=O)c1ccc(NC(=O)CN(c2c(C)cccc2C)S(C)(=O)=O)cc1,27.3%,4.0%,23.1*,u,98.5*
Cc1ccc(-n2cc(-c3ccccc3)[nH]c2=O)cc1F,180.8%,10.9%,46.1*,u,114.8*
